An excerpt weighted towards active compounds, which were near 21% of everything screened.
Shiga inhibitor = A qHTS for Small Molecule Inhibitors of Shiga Toxin. actives 9.2% (n = 290,000). AID 2315, 2010. inhibition, % at 38.7 µM. Vero cells, Shiga toxin protein synthesis inhibition reporter; in the data active = inhibition mostly above about 28%, no sharp cut-off; inactive = mostly below about 43%; note: 0% is about no effect
Pf growth 48h = Primary qHTS for delayed death inhibitors of the malarial parasite plastid, 48 hour incubation. P. falciparum luciferase growth in erythrocytes, 48 h. Potency, µM (top dose mostly 28.7 µM), for inactives: top-dose activity change, negative = inhibition, actives largely listed as inhibitors. actives 5.9% (n = 310,000); note: potency is the fitted concentration of half-maximal effect; % is set by controls: 0 for no effect and ±100 for the full control effect
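Luciferase-expressing P. falciparum in infected erythrocytes (2% hematocrit, 0.1% parasitemia final) in RPMI 1640/0.5% Albumax were exposed to compound for 48 hours at 37 C, 5% CO2; growth read as luminescence.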
CHX counter = Cycloheximide Counterscreen for Small Molecule Inhibitors of Shiga Toxin; cell reporter, cycloheximide protein synthesis inhibition counterscreen; max response, %; actives 12% (n = 300,000); in the data active = max response mostly above about 13%, no sharp cut-off; inactive = mostly below about 14%; note: read at 38.3 µM for the half of the compounds with a filed dose; 0% is about no effect
Pf growth 96h = Primary qHTS for delayed death inhibitors of the malarial parasite plastid, 96 hour incubation. P. falciparum luciferase reporter growth, 96 h. Potency, µM (doses to about 28.7 µM), for inactives: top-dose activity change, negative = inhibition, usual class: inhibitors. actives 6.9% (n = 320,000); note: potency is the fitted concentration of half-maximal effect; % is set by controls: 0 for no effect and ±100 for the full control effect
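Two-generation exposure (96 h) targets delayed-death phenotype. Reporter parasites carrying integrated firefly luciferase, in red cells at 2% hematocrit and 0.05% parasitemia final, kept at 37 C, 5% CO2; luminescence loss indicates inhibition.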
* hit, by the source's call; ? = inconclusive; · = no result given; + = active, no number; [ ] = another dose, or the depositor's remark. Unless noted, calls come from the whole dose curve; as a rule, active = well fitted inhibition curve with a large enough effect; inconclusive = small, poorly fitted or top-dose-only effect, or another doubt; inactive = no such curve, though single readings can be large or run the other way.

SMILES | Shiga inhibitor | Pf growth 48h | CHX counter | Pf growth 96h
COC(=O)c1sccc1NC(=S)Nc1cc(C)cc(C)c1 | -4 | 18% | -3 | 10µM*
COc1ccc(CSCC(=O)N/N=C/c2ccc(OCC(=O)NCc3ccco3)cc2)cc1 | 7 | -21% | -2 | -3%
C(=N/N1CCN(c2ccccc2)CC1)/c1ccncc1 | 29* | 7% | 17* | -22%
CCN(CC)c1nc(C#N)cc(-c2ccc(OC)cc2)n1 | -17 | 13µM* | -2 | 7.4µM*
Cc1nc(CCl)cc(=O)[nH]1 | 17 | 5.2µM* | 4 | ?
COc1ccc(S(=O)(=O)N2CCCCCC2)cc1C(=O)NCc1ccccc1Cl | · | 5.9µM* | · | 8.3µM*
COc1ccc(C2CC(C)(c3ccc(OC)cc3OC)Nc3ccccc3N2)c(OC)c1 (stereo unspecified) | 63* | 131% | 30* | 0%
COC(=O)c1ccc(C(=O)OC)c(NC(=O)CN2CCN(c3ccccc3OC)CC2)c1 | -5 | 13µM* | 6 | -19%
CC(=O)c1ccc(N(CC(=O)NC2CCS(=O)(=O)C2)S(=O)(=O)c2ccc(Cl)cc2)cc1 (stereo unspecified) | · | 14% | · | 2%
O=C(COC(=O)c1ccc(Cl)nc1)Nc1ccc2c(c1)OCCO2 | · | 0% | · | -3%
CCOC(=O)Cc1csc(NC(=O)c2ccc3ncsc3c2)n1 | 83* | 85% | 29* | 93%
Oc1c(C(c2ccc(Cl)cc2)N2CCCC2)cc(Cl)c2cccnc12 (stereo unspecified) | 2 | 3.3µM* | 5 | 1.9µM*
CSc1ccccc1C(=O)NCCc1ccc(S(=O)(=O)N2CCCCC2)cc1 | -7 | 5.2µM* | -2 | ·
O=C(CC(c1ccccc1)c1ccccc1)Nc1ccc2c(c1)OCCO2 | 49 | ? | 16 | 59%
COc1ccccc1Oc1c(C)oc2c(CN3CCOCC3)c(O)ccc2c1=O | 2 | ? | -3 | -10%
COCCNC(=S)N(CCc1c(C)[nH]c2ccc(C)cc12)Cc1ccco1 | -22 | ? | 11 | ?
O=C(O)[C@H](Cc1ccccc1)N1Cc2ccccc2C1=O | -9 | · | -8 | 16%
CCc1ccc(NC(=O)CCc2c(C)nn(-c3ccc(N4CCOCC4)nn3)c2C)cc1 | 45* | 13% | 42* | ?
CC1CN(c2nc3ccccn3c(=O)c2C=O)CC(C)O1 (stereo unspecified) | 23 | 20% | -4 | 12µM*
Cc1cccc(N=C2NC(=O)/C(=C3/C(=O)N(C)c4ccccc43)S2)c1C | -13 | 15% | -7 | 38%
COc1cccc(NC(=O)COC(=O)CC(NC(N)=O)c2ccc(Cl)cc2)c1 (stereo unspecified) | -4 | 5% | -1 | 22%
COC(=O)c1ccc(Nc2cc(C)nc3ccccc23)cc1 | -30 | ? | -5 | -25%
CCn1c(SCC(=O)N/N=C(\C)c2ccncc2)nnc1-c1ccc(C)cc1 | -5 | 41% | 2 | 37%
COc1ccc(-n2c(CN3CCN(c4ccccn4)CC3)nc3ccc([N+](=O)[O-])cc3c2=O)c(OC)c1 | -19 | 12µM* | -5 | -1%
CCOC(=O)c1cc(NC(=O)C2CCCO2)cc(C(=O)OCC)c1 (stereo unspecified) | -7 | 24% | 1 | 23%[5.75 µM]
SMILES | Shiga inhibitor | Pf growth 48h | CHX counter | Pf growth 96h
CCn1c(=O)c(C(=O)NCc2ccc(F)cc2)c(O)c2ccccc21 | -4 | -3% | -3 | 12µM*
Cc1ccc(N2CC(C(=O)OCC(=O)c3ccc(F)cc3)CC2=O)cc1 (stereo unspecified) | -7 | 13% | -2 | 2.9µM*
COc1cccc(N2CCN(Cc3nc(N)nc(Nc4ccccc4)n3)CC2)c1 | 17 | -16% | -1 | 5%
COC(=O)C1=C(C)N(Cc2ccccc2)C(=NCC2CC2)N[C@H]1c1ccc(Br)cc1 | -3 | ? | -5 | ?
CCN(CC)C(=O)c1sc2nc(-c3ccc(OC)cc3)cn2c1C | 77* | 249% | 38* | ?
COC(=O)C(C)n1cnc2c(nnn2-c2cccc(OC)c2)c1=O (stereo unspecified) | 41* | 15% | 20* | -9%
O=C(CCc1ccccc1)Nc1ccc(NC(=O)c2ccco2)cc1 | 39 | 11% | -2 | -19%
Cc1cc(C(=O)CN2CCCC2)c(C)n1-c1ccc(Cl)cc1 | 21 | -19% | 9 | -10%
CCOCC(=O)Nc1nc2ccc(OCC)cc2s1 | 112* | 39% | 52* | 4%
COC(=O)c1c(NC(=S)Nc2ccc(C(=O)N3CCOCC3)cc2)sc2c1CCC2 | 16 | 20% | 5 | 12%
COC(=O)c1ccc(NS(=O)(=O)c2ccccc2)o1 | -6 | 7% | -3 | 61%
CN1CCN(c2ccc(C(N)=O)cc2[N+](=O)[O-])CC1 | -1 | ? | -3 | 0%
Cc1ccc2c(c1)C(c1ccccc1)N(C(=O)c1c(F)cccc1Cl)CC(=O)N2 (stereo unspecified) | -4 | ? | -5 | 34%
CCOc1ccc(N(CC(=O)NC2CCCC2)C(=O)CCC(=O)Nc2nccs2)cc1 | -2 | 0% | 1 | ?
COc1ccc(N2CCN(c3nc4ccccn4c(=O)c3C=O)CC2)cc1 | 16 | 14% | 13* | 0%
Cc1ccc(N=Cc2cc(Cl)cc(Cl)c2O)nc1 | 1 | ? | -4 | ?
O=C(CCN1CCOCC1)Nc1cc(C(=O)Nc2ccc(Cl)cc2)ccc1N1CC2CC(C1)c1cccc(=O)n1C2 (stereo unspecified) | -5 | 12µM* | 2 | ?
O=C(Oc1ccc(-c2cnc3ccccc3n2)cc1)c1ccc(Br)o1 | 45 | · | 24 | 206%
COc1ccc(OC)c(/C=N/NC(=O)CNC(=O)c2ccc(S(=O)(=O)N3CCCC3)cc2)c1 | -8 | 27% | -2 | 4.1µM*
CN(C)S(=O)(=O)c1ccc(C(=O)Nc2cc3c(cc2C(=O)O)OCCCO3)cc1 | -2 | 50% | -2 | 47%
COc1ccc(CCCNC(=O)C2CCC(=O)N(CCc3cccc(F)c3)C2)cc1 (stereo unspecified) | 22 | 2% | 10 | 4.1µM*
O=C(CSc1ccc2nnc(CCNC(=O)c3ccccc3)n2n1)NCc1ccc(F)cc1 | 2 | ? | -2 | -9%
CC(=O)Nc1cccc(NC(=O)CCN2C(=O)c3ccccc3S2(=O)=O)c1 | · | -8% | · | 3%
O=C(O)c1cc(=O)c2cc(Cl)ccc2[nH]1 | -6 | · | 9 | ·
CCN1CCN(c2nc3ccccn3c(=O)c2C=O)CC1 | -4 | 16% | -2 | 26%
SMILES | Shiga inhibitor | Pf growth 48h | CHX counter | Pf growth 96h
COCCN(C(=O)COC(=O)CCc1ccccc1OC)c1c(N)n(Cc2ccccc2)c(=O)[nH]c1=O | · | -13% | · | 9%
CCC(C)NC(=O)c1c(N)n(CC2CCCO2)c2nc3ccccc3nc12 (stereo unspecified) | -23 | 12µM* | -3 | 13µM*
CC(C)(C)n1nc(-c2ccc(Cl)cc2)c2c(N)ncnc21 | -17 | 12µM* | -2 | 3.7µM*
Cc1ccc(C(=O)NCCc2ccc(S(N)(=O)=O)cc2)cc1[N+](=O)[O-] | -9 | -21% | -3 | -23%
CCC[C@@H]1O[C@@H]2C[C@@H]3[C@H]4CCC5=CC(=O)C=C[C@@]5(C)[C@H]4[C@H](O)C[C@@]3(C)[C@@]2(C(=O)CO)O1 | · | 11µM* | · | 4.8µM*
O=C(Nc1ccc2c(c1)OCO2)c1cccc(S(=O)(=O)N2CCCC2)c1 | 41* | 15% | 24* | ·
Cc1ccc(C(=O)NCCc2ccncc2)cc1 | 42* | 125% | 27* | 132%
CN(C)c1ccc(/C=N/OC(=O)Nc2ccccc2Cl)cc1 | 95* | 65% | 22* | 20%
Cc1sc2ncnc(N3CCC(C(=O)N(C)CC(=O)Nc4ccc(Cl)c(C(F)(F)F)c4)CC3)c2c1C | · | 9.3µM* | · | ?

Screening results as filed in PubChem.
